VLA-4 inh – inhibition in human VLA-4 binding assay, primary screen, VLA-4 allosteric modulator project, MLPCN library, flow cytometry, VLA-4 expressing cells; ligand binding flow cytometry; inhibition, % (about 7 µM as worked out from the volumes in the protocol); AID 2557, 2010; 0.2% of 330,000 active; Integrin alpha-4 (Homo sapiens), P13612; in the data active = inhibition above about 50%
MEX-5 binding – MEX-5 zinc finger RNA-binding disruptors – biochemical, C. elegans, fluorescence polarization, MLPCN library, primary screen. Zinc finger protein mex-5 (Caenorhabditis elegans), Q9XUB2. MEX-5/FITC-TCR2 RNA binding; stronger effect = lower value. activity score (negative = inhibition of binding), % at 10 µM. 0.38% of 300,000 active. AID 1832, 2009;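 active = inhibition past about -25% in most replicates, and total fluorescence under double the plate's negative control median, limit read from the data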;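 also: 0% = DMSO and -100% = 5 µM competing unlabeled TCR2 RNA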
GASC-1 inh – inhibitors of GASC-1 histone demethylase, primary screen, biochemical, fluorescence, DELFIA europium | inhibition, % at 2.35 µM | GST-JMJD2C(1-420) H3K9me3 demethylation | Lysine-specific demethylase 4C (Homo sapiens), Q9H3R0 | AID 2099, 2009 | 0.069% of 330,000 active;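 active = more than half of a compound's replicate wells show inhibition beyond 50%, single wells judged on their own value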;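 also: signal counts dimethyl H3K9 product captured on neutravidin plate; 0% = median of DMSO wells and 100% = 0.3 times that DMSO median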
Target sequence (Q9H3R0 1-420 limits assumed): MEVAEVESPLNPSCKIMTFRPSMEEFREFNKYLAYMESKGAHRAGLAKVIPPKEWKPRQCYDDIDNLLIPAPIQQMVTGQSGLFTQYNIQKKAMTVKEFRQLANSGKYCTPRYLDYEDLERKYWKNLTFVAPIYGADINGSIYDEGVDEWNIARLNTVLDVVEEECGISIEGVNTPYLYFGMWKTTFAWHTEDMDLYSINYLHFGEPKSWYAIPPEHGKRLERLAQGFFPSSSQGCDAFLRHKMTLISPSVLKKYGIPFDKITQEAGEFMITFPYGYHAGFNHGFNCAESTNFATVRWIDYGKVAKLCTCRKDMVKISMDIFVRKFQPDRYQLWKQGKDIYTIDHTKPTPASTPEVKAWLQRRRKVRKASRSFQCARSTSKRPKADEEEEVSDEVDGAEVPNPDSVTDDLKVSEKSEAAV
HTR2A ag – mouse Htr2a agonists via beta-arrestin recruitment, primary screen, cell-based, luminescence; 5-hydroxytryptamine receptor 2A (Mus musculus), P35363; CHO-K1 mHTR2A beta-arrestin complementation; percent of 30 µM serotonin response; activation, % at 7.6 µM; 0.66% of 360,000 active; AID 624169, 2012;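 active = activation above a run cutoff, the mean activation of all tested compounds plus 3 SD, cut at about 14% in these data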;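 also: 0% = plate median of compound wells and 100% = 30 µM serotonin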
Exocytosis inh – LAMP-1 surface exposure blockers, TALL-104 cells – cell-based, flow cytometry, MLPCN library, primary screen; 0.66% of 360,000 active; TALL-104 LAMP-1 surface exposure; cells stimulated with thapsigargin and PMA; inhibition, % at 10 µM;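 active = inhibition above about 55%, limit read from the data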
V-ATPase pH – regulators of yeast V-ATPase proton pumping, primary screen, pHLuorin cytosolic pH fluorescence | S. cerevisiae | response, % at 10 µM | 0.37% of 350,000 active; in the data active = response mostly above about 7.3%, no sharp cut-off; inactive = mostly below about 5.4%; also: actives read high
* = called active by the depositor; / = no result shown. Sampled rows, rich in hits. Any-hit rate of the full collection: about 2.2%.

SMILES | VLA-4 inh | MEX-5 binding | GASC-1 inh | HTR2A ag | Exocytosis inh | V-ATPase pH
Cc1cc(=O)[nH]c(N2CCN(C(c3ccccc3)c3ccccc3)CC2)n1 | 17 | -1 | -11 | 2 | 1 | 19*
COc1ccc(OCC(=O)c2c(O)c3ccccc3oc2=O)cc1 | 15 | 0 | 2 | 0 | 7 | 16*
O=[N+]([O-])c1cc(-c2nnc(Nc3ccccc3)c3ccccc23)ccc1N1CCOCC1 | -6 | -2 | -4 | 11 | -1 | 2
CCCCNCCOCCSc1ccc(Cl)cc1 | 8 | -3 | -1 | 30* | 3 | 4
COc1ccc(S(=O)(=O)Oc2ccc3ccccc3c2)cc1 | 14 | 2 | -6 | 2 | -4 | -1
CN(Cc1ccco1)S(=O)(=O)c1ccc(CN2C(=O)c3cccnc3C2=O)s1 | 0 | -1 | -3 | 2 | 2 | 13*
Fc1ccc(Nc2nc(N/N=C/c3ccco3)nc(N3CCCCC3)n2)cc1 | -19 | 1 | -11 | -10 | 4 | 1
COc1ccc(N(CC(=O)Nc2ccc(C(C)C)cc2)S(=O)(=O)c2c(C)noc2C)cc1 | 3 | -3 | -18 | -5 | 39 | 5
CCc1ccc(S(=O)(=O)/N=C2\C=C(Nc3ccc(O)cc3)C(=O)c3ccccc32)cc1 | 11 | 0 | -13 | -20 | 86* | -1
CCCCCCCCN1C(=O)[C@H](CC(=O)N2CCCCC2)C[C@@]2(C(=O)OCC)CCCC=C12 | / | / | / | 0 | 3 | /
CCCCn1c(SCC(=O)c2ccc(O)c(O)c2)nc2ccsc2c1=O | -9 | -2 | -27 | 0 | 14 | 1
COc1cc(C=C2C(=O)C=CC2=O)ccc1O | / | / | / | 13 | 83* | /
CCOC(=O)c1c2ccc(OCC(=O)N/N=C/c3ccc(C)cc3)cc2n2ccccc12 | -5 | -29* | 39 | 0 | -4 | -3
Cc1nn(Cc2c(F)c(F)c(F)c(F)c2F)c(C)c1NC(=O)c1ccc(COc2cc(Cl)ccc2Cl)cc1 | 11 | -2 | -5 | -1 | -3 | 2
Cc1ccc(-c2cc(C(=O)N3CCN(C(=O)c4ccco4)CC3)[nH]n2)cc1C | 24 | 1 | 10 | 1 | -4 | -2
C/C(=N/NC(=O)C1CCCC1)c1ccc(NC(=O)C(F)(F)F)cc1 | 2 | 2 | -4 | 7 | 0 | -2
Cc1ccc(NC(=O)CNc2cccc(S(=O)(=O)N3CCOCC3)c2)cc1F | 3 | -4 | 6 | -3 | -6 | 0
C=CCSc1nnc(N2C(=O)C(O)=C(C(=O)c3ccco3)C2c2ccccc2F)s1 (centres undefined) | 7 | -35* | -3 | -1 | 2 | 5
COc1ccc2cc(C(C)C(=O)O)ccc2c1 (centres undefined) | 4 | / | / | 5 | -1 | 0
CNS(=O)(=O)c1ccc(NC(=O)c2cc(-c3ccncc3)nc3ccc(Cl)cc23)cc1 | 15 | 3 | 2 | -1 | -4 | 3
CC(c1ccccc1)N1CNc2c(c(=O)n(C)c(=O)n2C)C1 (centres undefined) | 7 | 2 | -1 | -1 | 10 | 0
N#CCCN(C(=O)COC(=O)C1CCN(S(=O)(=O)c2ccc3c(c2)OCCO3)CC1)c1ccccc1 | 4 | -3 | -3 | -7 | 3 | -1
O=C(Nc1ccccc1F)c1coc(=O)c(Br)c1 | 39 | -56* | -7 | 3 | 5 | 3
COc1ccc(CNC(=O)CC(C)S(=O)(=O)c2ccc3c(c2)NC(=O)CO3)cc1 (centres undefined) | -8 | 1 | 1 | 6 | 5 | 1
COc1cccc(C(=O)NCCS(=O)(=O)NCc2ccccn2)c1 | 23 | -2 | 192 | -3 | -4 | -6
SMILES | VLA-4 inh | MEX-5 binding | GASC-1 inh | HTR2A ag | Exocytosis inh | V-ATPase pH
O=C(Nc1cccc(C(F)(F)F)c1)c1ccc2nc(-c3ccco3)c(-c3ccco3)nc2c1 | -11 | 1 | 27 | 16* | -1 | -1
O=C1CCCC2=C1C(c1ccc(OS(=O)(=O)c3ccc(Cl)cc3)cc1)C1=C(CCCC1=O)O2 | 8 | 1 | 57* | -3 | -4 | 1
O=C1c2ccccc2C(=O)c2[nH]c(=O)[nH]c21 | -3 | -55* | 0 | 1 | 12 | 2
CC1(OC(=O)c2cnc3ccccc3n2)C(=O)C=C2C=C(C3CC3)OC=C2C1=O (centres undefined) | -15 | -53* | 1 | / | / | /
CC(C)(C)NNC(=S)Nc1cccc(C(F)(F)F)c1 | 10 | 2 | 54* | 1 | -5 | 1
Cc1cc(Cl)ccc1NNC(N)=S | 10 | 1 | 2 | 1 | 62* | 2
Cc1ccc(C(=O)/C=C/c2ccc(-c3ccc(C)cc3)o2)cc1 | -22 | -1 | -13 | 9 | 72* | 2
CCn1nc(C(=O)Nc2nc(-c3ccccn3)cs2)c2ccccc2c1=O | 2 | / | -6 | 10 | 2 | -6
COc1ccc(CC(=O)NC2CCCc3ccccc32)cc1 (centres undefined) | 6 | 0 | 7 | -1 | 5 | 1
Cc1ccc(NC(=O)COC(=O)c2cc(=O)c3cc(F)ccc3o2)cc1 | / | / | / | 2 | 0 | 1
S=c1nc(-c2csc3c2CCCC3)[nH][nH]1 | 5 | 2 | -6 | 5 | -2 | 0
Cc1cc(N2CCN(C)CC2)nc2ccc(NC(=S)NCCCN3CCc4ccccc4C3)cc12 | 9 | -1 | 0 | -9 | 59* | -1
COc1ccc(N(CC(=O)Nc2ccc(C)cc2)S(=O)(=O)c2c(C)noc2C)cc1 | 0 | -1 | 9 | 9 | 10 | 1
COc1ccc2c(-c3ccccc3)cc(SCC(N)=O)nc2c1 | -102 | -33* | 3 | -3 | 2 | -3
O=C(CNC(=O)c1ccccc1O)N/N=C/c1cc(Br)ccc1OC(=O)/C=C/c1ccco1 | 9 | 0 | 54* | / | / | /
COc1ccc(C(=O)N=c2c(C#N)cc3c(=O)n4cccc(C)c4nc3n2Cc2ccco2)cc1 | / | -41* | 1 | / | / | /
O=c1nc2c(O)cccn2c2c1c(=O)[nH]c1ccccc12 | / | -26* | 4 | 1 | 2 | -4
CCn1c2ccccc2nc2cc3c(cc21)c(Cl)c(=O)c1ccccc13 | / | / | / | 2 | 119* | 1
COc1ccc(/C=N/Nc2cc(N3CCCC3)nc(N3CCCC3)n2)cc1 | -11 | 1 | -14 | -6 | 72* | 3
CN(c1ccccc1)S(=O)(=O)c1ccc(NC(=O)c2nc(S(C)(=O)=O)ncc2Cl)cc1 | 33 | -1 | 0 | -7 | 31 | 5
CC(=O)Nc1ccc2nc(SCC(=O)N3CCOCC3)sc2c1 | 3 | 0 | -16 | -2 | -2 | -1

Screens as filed in PubChem.
